CapD inh: blocks the Bacillus anthracis CapD enzyme | purified CapD enzyme, fluorescence intensity read-out; stronger effect = lower value | z-score (concentration not given with the values) | hit rate 0.23% among 140,000 | AID 492967; in the data active means z-score mostly below about -2.9, no sharp cut-off; inactive means mostly above about -1.9
The depositor's hits bear a star. Shown is part of a subset that was picked to be rich in hits.

SMILES	CapD inh
Cc1ccc(C)n1-c1ccc(C(=O)O)cc1	-13*
O=c1oc2c(Cl)cc(Cl)cc2cc1-c1nnc(Nc2ccc(F)cc2)s1	0.04
CCCN(CCC)C(=O)Cn1c(=O)n(CCC(=O)NCCc2ccccc2)c(=O)c2ccccc21	0.53
CC(C)=CC1C(CNC(=O)OCCCc2ccccc2)C1(C)C (stereo unspecified)	-0.78
CCOC(=O)c1sc(COc2ccccc2OC)nc1C	-2.7*
Cc1ccc(/C=C2/C=CC(=O)O2)o1	-5.2*
CCN(Cc1ccncc1)C(=O)CC1(CC(=O)O)CCCC1	-0.27
O=C(Nc1ccccc1)c1ccc(=O)n(Cc2cccc(C(F)(F)F)c2)c1	0.4
Cc1ccc(C)c(Nc2cc(N(C)C)c3nonc3c2[N+](=O)[O-])c1	-0.12
CN(C)/C=C/C(=O)c1ccc(S(=O)(=O)c2ccccc2)cc1	-1.3
CC(=O)/C(=C/Nc1ccc(I)cc1)c1ccccc1	-1.3
CCOC(=O)/C(C#N)=C/c1ccccc1	-0.28

Assay outcomes: PubChem BioAssay, ICCB-Longwood Screening Facility, Harvard Medical School
